From PubChem BioAssay AID1346428 (National Center for Advancing Translational Sciences (NCATS), 2018)
Several values for one entry are separate records, joined by “and”; a condition that tells them apart may be missing. Equal entries are not always repeated. Hit rate of the full screen: of about 48,000 compounds, about 1,200 (2.5%) were called active. About 2% were inconclusive and are not listed.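 How the source made its calls: active means activation of at least 60% and not above a set upper limit (about 1 call in 100 departs from these limits); inconclusive means activation of 40% to 60%, or above that upper limit; inactive means activation under 40%.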 What follows is part of a selection rich in actives, with near analogues and random picks from the rest. Some compounds were tested as several samples or in several runs, with calls that do not always agree.

target: Probable G-protein coupled receptor 32 (Homo sapiens) (UniProt O75388); test: qHTS for Agonists of Human Resolvin D1 Receptor DRV1; details: CHO-K1 GPR32 beta-arrestin PathHunter luminescence, 90 min; at 76.9 µM; stronger effect = higher value; zero percent set by DMSO-only wells; further: 0% is about no effect
Method in brief: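 Agonism was scored as beta-arrestin recruitment to ProLink-fused GPR32 in stably transfected CHO-K1 cells, giving a chemiluminescent beta-Gal signal; compounds were incubated 90 min at 37 °C.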

Sequence of Probable G-protein coupled receptor 32 (Homo sapiens) (O75388 whole entry, looked up, the tested form may be a part): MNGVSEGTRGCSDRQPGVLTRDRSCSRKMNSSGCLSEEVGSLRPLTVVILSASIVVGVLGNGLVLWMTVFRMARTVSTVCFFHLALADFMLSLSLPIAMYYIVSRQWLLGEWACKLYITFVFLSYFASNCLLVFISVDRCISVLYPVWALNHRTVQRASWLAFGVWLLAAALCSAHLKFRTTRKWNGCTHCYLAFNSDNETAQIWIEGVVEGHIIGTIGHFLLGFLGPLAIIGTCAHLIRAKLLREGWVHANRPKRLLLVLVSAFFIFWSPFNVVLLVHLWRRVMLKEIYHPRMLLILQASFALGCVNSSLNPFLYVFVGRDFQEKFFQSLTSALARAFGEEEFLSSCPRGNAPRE

Row | Structure (SMILES) | activation
1 | CC(C)(C)OC(=O)N1CCC(c2c(C(=O)Nc3ccc4c(c3)OCO4)cnn2-c2ccccc2)CC1 | 3.59% (inactive)
2 | COc1ccc(OCCCn2c(C3CC(=O)N(c4ccc(F)cc4)C3)nc3ccccc32)cc1 (centres undefined) | 1.68% (inactive)
3 | Cc1[nH]c2ccccc2c1C(c1ccccc1)c1cccs1 (centres undefined) | 73.6% (active)
4 | CCc1nc2ccc(C(=O)N3CCN(c4cccc(Cl)c4)CC3)cc2nc1CC | -29.3% (inactive)
5 | O=C(NCCc1csc(-c2ccc(C(F)(F)F)cc2)n1)C(=O)Nc1ccc(F)c(Cl)c1 | -7.23% (inactive)
6 | Cc1ccc(C(=O)Nc2ccc(OCc3cc(=O)n4c(C)csc4n3)cc2)cc1 | 3.91% (inactive)
7 | COc1ccc(NC(=O)CSc2nc3ccccc3[nH]2)cc1 | -10% (inactive)
8 | COc1ccc(NC(=O)CCc2nnc3n(CC(C)C)c(=O)c4ccccc4n23)cc1OC | 10.7% (inactive)
9 | CCCn1ccc2c(OCC(=O)NCc3ccc(F)cc3)cccc2c1=O | 76.6% (active)
10 | COCCNC(=O)c1ccc2c(c1)N(Cc1cccc(Cl)c1)C(=O)c1ccccc1S2(=O)=O | -32.3% (inactive)
11 | Cc1ccc(O)c(NC(=O)CCS(=O)(=O)c2nc(-c3ccc4c(c3)OCO4)cc(C(F)(F)F)n2)c1 | -25.7% (inactive)
12 | O=C(Nc1nnc(S(=O)(=O)N2CCCCCC2)s1)c1cccc(Br)c1 | 115% (active)
13 | CSc1ccc(CCNC(=O)c2cnn(-c3ccccc3)c2-n2cccc2)cc1 | -2.99% (inactive)
14 | COc1ccc(NC(=O)Cn2c(=O)cc(C)c3c(C)nn(-c4cccc(Cl)c4C)c32)cc1OC | -11.5% (inactive)
15 | COc1ccc(-c2c(C)c3ccc(O)c(CN4CCCC4)c3oc2=O)cc1OC | -5.21% (inactive)
16 | Brc1cccc(-c2nnn3c2nc(NC2CCCCC2)c2ccccc23)c1 | -7% (inactive)
17 | COc1ccc(N2C(=O)NC(NS(=O)(=O)c3ccc(Cl)cc3)(C(F)(F)F)C2=O)cc1 (centres undefined) | -2.22% (inactive)
18 | COc1cccc(CNC(=O)c2cc(=O)[nH]c3ccc(S(=O)(=O)N4CCCCC4)cc23)c1 | -3.54% (inactive)
19 | COc1cc(OC)cc(C(=O)Nc2c(C(=O)Nc3ccc(F)cc3)oc3ccccc23)c1 | 1.9% (inactive)
20 | CCOc1cccc(C(=O)Nc2nnc(S(=O)(=O)N(C)c3ccc(C)cc3)s2)c1 | 63.1% (active)
21 | Cc1c(C)n(Cc2ccc(Cl)cc2)c2ccc(C(=O)N3CCN(c4ccccc4F)CC3)cc12 | -26.9% (inactive)

Row | Structure (SMILES) | activation
22 | COc1cccc(NC(=O)c2csnn2)c1 | 10.9% (inactive)
23 | Cc1ccc(NC(=O)c2nc(S(=O)(=O)Cc3cccc(C)c3)ncc2Cl)cc1 | -21.8% (inactive)
24 | Cc1cccc(NC(=O)Cn2nc(-c3ccc(Cl)cc3)c3ccccc3c2=O)c1 | -2.07% (inactive)
25 | Cc1ccsc1CN(C(=O)c1oc2ccc(Br)cc2c1C)C1CCS(=O)(=O)C1 (centres undefined) | -26.5% (inactive)
26 | CC(Nc1ccc(-c2nc(-c3ccco3)no2)cc1[N+](=O)[O-])c1ccccc1 (centres undefined) | -14.5% (inactive)
27 | Cc1ccc(NC(=O)c2ccc(CN3CC(=O)N4CCCCC4C3=O)cc2)c(Cl)c1 (centres undefined) | -8.29% (inactive)
28 | O=S(=O)(Nc1ccc2nc(-c3cccc(Cl)c3)oc2c1)c1ccccc1 | 93.4% (active)
29 | O=C(Nc1ccccc1Br)c1cc(CN2CCCC2)on1 | -9.24% (inactive)
30 | COc1cccc(CNC(=O)CCc2nc(-c3ccc(C)cc3)no2)c1 | 92.5% (active)
31 | CCN(CC)CCNC(=O)c1cc2c(=O)oc3ccc(C)cc3c2s1 | 67.3% (active)
32 | COc1cccc(-c2cc(C(=O)Nc3ccc(C)cc3)[nH]n2)c1 | 64.6% (active)
33 | CC(C)c1ccc(S(=O)(=O)Nc2ccc(O)c(Sc3nc4ccccc4s3)c2)cc1 | 70.6% (active)
34 | CCc1ccc(NC(=O)Cn2c(=O)n(CCC(=O)NCc3ccc4c(c3)OCO4)c(=O)c3ccccc32)cc1 | -4.89% (inactive)
35 | COc1ccc(-c2nc(CCNC(=O)c3ccc(Br)o3)cs2)cc1 | 6.04% (inactive)
36 | Cc1cccc(CNS(=O)(=O)c2ccc(-c3cnc(C4CC4)o3)cc2)c1 | -14.5% (inactive)
37 | CN(Cc1ccco1)S(=O)(=O)c1nnc(NC(=O)c2ccccc2)s1 | 18.1% (inactive)
38 | C=Cc1ccc(Cn2c(C(=O)OC)cc3sc(C)cc32)cc1 | -21.6% (inactive)
39 | CCOc1ccc(CCNC(=O)c2csc3c2CCCCC3)cc1 | 3.74% (inactive)
40 | CSc1ccc(CCNC(=O)c2ccc3c(c2)nc2n3CCOC2)cc1 | -8.85% (inactive)
41 | COc1cccc(CNC(=O)Cn2ncn3c(cc4ccccc43)c2=O)c1 | -1.19% (inactive)
42 | Cc1ccc(NC(=O)CSc2nc3c([nH]c4ccccc43)c(=O)n2-c2ccccc2)cc1Cl | -26.8% (inactive)

Row | Structure (SMILES) | activation
43 | COc1ccc(OC)c(NC(=O)CSc2nc3ccccc3nc2N2CCCCC2)c1 | -20.5% (inactive)
44 | Cc1cccc(NC(=O)CSc2ncc(-c3ccccc3)[nH]2)c1C | 93% (active)
45 | Cc1nn(Cc2ccc(F)cc2)c(C)c1NC(=O)c1cc(CC(C)C)on1 | 86.4% (active)
46 | CCCCCCc1ccc(O)cc1O | 89.2% (active)
47 | Cc1ccc(/C=C(\C#N)C(=O)Nc2cc(C)ccc2C)cc1 | 98.1% (active)
48 | Cc1ccccc1OCC(=O)Nc1nnc(S(=O)(=O)N2CCCC2)s1 | 5.36% (inactive)
49 | Cc1ccc(NC(=O)Cn2c(=O)n(-c3ccccc3)c(=O)c3c4c(sc32)CCCC4)cc1 | -1.44% (inactive)
50 | COc1cccc(NC(=O)Nc2ccc3c(c2)N(C)C(=O)c2ccccc2S3)c1 | 4.16% (inactive)
51 | COCCCNC(=O)C1CCC(CNS(=O)(=O)c2ccc(OC)cc2)CC1 (centres undefined) | -7.55% (inactive)
52 | O=C(NCCc1ccccc1)c1ccc2c(c1)N(Cc1ccc(F)cc1)C(=O)c1ccccc1S2(=O)=O | -31.8% (inactive)
53 | CCOC(=O)c1ccc(CN(Cc2ccccc2)S(=O)(=O)c2ccc(Cl)cc2)cc1 | -16.7% (inactive)
54 | COc1ccc(CCC(=O)NCc2ccc3c(c2)CCN3C(=O)c2ccc(F)cc2)cc1 | -17.6% (inactive)
55 | Oc1c(C(c2ccccc2Cl)N2CCOCC2)sc2nc(-c3ccco3)nn12 (centres undefined) | -11.9% (inactive)
56 | O=C(Nc1cccc(-c2nc3ccccc3o2)c1)c1cccc(Br)c1 | -18.9% (inactive)
57 | Cc1ccc(C)c(S(=O)(=O)n2nc(C)c(S(=O)(=O)N3CCC(C)CC3)c2C)c1 | -11.2% (inactive)
58 | O=C(c1ccc2c(c1)N(Cc1ccccc1)C(=O)c1ccccc1S2(=O)=O)N1CCC(Cc2ccccc2)CC1 | -8.72% (inactive)
59 | COc1ccc(NC(=O)CSc2nc3ccccc3n2CC(=O)N2CCCCC2C)cc1 (centres undefined) | -15.6% (inactive)
60 | COc1cccc(Cn2c(SCc3ccc(C(=O)N4CCCCC4)cc3)nc3ccncc32)c1 | 30.7% (inactive)
61 | COc1ccc(CNC(=O)Cc2coc3ccc(C(C)C)cc23)cc1 | -15.8% (inactive)
62 | CC(C)(C)c1ccc(S(=O)(=O)N2CCN(C(=O)c3cc(-c4ccc(Br)cc4)n[nH]3)CC2)cc1 | -6.87% (inactive)
63 | CSc1ccccc1-c1nnc(NC(=O)c2ccc3c(c2)OCCO3)o1 | -21.8% (inactive)

Row | Structure (SMILES) | activation
64 | O=C(Nc1ccc(O)c(-c2nc3ccccc3o2)c1)c1ccc(-c2cccc(Cl)c2)o1 | 10.7% (inactive)
65 | COc1cccc(C(=O)Nc2nnc(S(=O)(=O)N3CCOCC3)s2)c1 | 69.6% (active)
66 | Cc1oc2ccc(O)c(CN3CCC(C)CC3)c2c1C(=O)Nc1ccccc1 | 17.2% (inactive)
67 | CCC(Sc1nnc(-c2ccc(OC)cc2)c(-c2ccc(OC)cc2)n1)C(=O)NC1CCCCC1 (centres undefined) | -11.5% (inactive)
68 | Cc1cc(C)cc(OC(C)C(=O)Nc2nc3c(s2)CCCC3)c1 (centres undefined) | -14.5% (inactive)
69 | CCCC(C(=O)OCCN(CC)CC)(c1ccccc1)c1ccccc1 | 60.2% (active) and -17.3% (inactive)
70 | O=C(Nc1nnc(S(=O)(=O)N2CCCc3ccccc32)s1)c1cccc(F)c1 | 45.3% (inactive)
71 | COC(=O)c1cc(S(=O)(=O)N2CCN(c3cc(Cl)ccc3C)CC2)c[nH]1 | 13.7% (inactive)
72 | Cc1c(NC(=O)Nc2ccc(F)c(Cl)c2)c(=O)n(-c2ccccc2)n1C | -8.62% (inactive)
73 | CCNC(=O)CC1C(=O)N(c2ccc(F)cc2)C(=O)N1Cc1ccc(C)cc1 (centres undefined) | 0.37% (inactive)
74 | CCn1cc(C(=O)N2CCN(c3cc(Cl)ccc3C)CC2)c(=O)c2cc(S(=O)(=O)N3CCCC3)ccc21 | -4.63% (inactive)
75 | COC(=O)c1c(NC(=O)CCCOc2ccccc2)sc2c1CCC(C)C2 (centres undefined) | 7.01% (inactive)
76 | CC1=C(c2ccc(Cl)cc2)S(=O)(=O)N=C1N1CCN(c2cc(C)ccc2C)CC1 | -14.2% (inactive)
77 | COc1ccc(-c2cc(C(=O)NCc3cc(OC)c(OC)c(OC)c3)[nH]n2)cc1 | -1.24% (inactive)
78 | Cc1ccc(C)c(N2CCN(CCCNC(=O)Nc3ccc(Cl)cc3)CC2)c1 | 37.2% (inactive)
79 | CCCCNC(=O)c1cc(-c2ccc(Cl)c(Cl)c2)on1 | 8.61% (inactive)
80 | COc1ccc(Cl)cc1N(C)C(=O)c1cc2c(=O)oc3ccc(C)cc3c2s1 | 29.1% (inactive)
81 | Cc1ccc(OCC(=O)Nc2ccc(Cl)c(-c3nc4ccccc4[nH]3)c2)cc1C | 70.6% (active)
82 | Cc1ccccc1CNC(=O)Cn1c(C)c2cnn(-c3ccccc3)c(=O)c2c1C | -12.3% (inactive)
83 | CC(C)(C)C1CCc2c(sc(NC(=O)c3ccccc3F)c2C(=O)N2CCCCC2)C1 (centres undefined) | -35.6% (inactive)
84 | CCC(C(=O)OCCN(CC)CC)c1ccccc1 (centres undefined) | 1.87% (inactive)
